Inconclusive results are not listed. The source made the active and inactive calls. Calls follow the shape of the dose curve; as a rule, active = well fitted inhibition curve with a large enough effect; inconclusive = small, poorly fitted or top-dose-only effect; inactive = flat fitted curve, though single readings scatter.
Assay: P-glycoprotein substrates identified in KB-8-5-11 adenocarcinoma cell line, qHTS therapeutic library screen (AID 1346987); also: nearly all actives have a fitted effect of over 65% in size
Conditions: KB-8-5-11 (P-gp overexpressing) viability, CellTiter-Glo, 72 h; series mostly up to 44.5 µM; activity change, negative = cytotoxicity: at the top concentration
Outline: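 Compounds are pinned in dose-response onto KB-8-5-11 cells (500 cells/well, colchicine-free medium) and left 72 h at 37 degree C. CellTiter-Glo luminescence then yields AC50 values.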
% is scaled to controls: 0 for no effect and ±100 for the full control effect; potency is read from the fitted curve at half-maximal effect.

Which “activity change, negative = cytotoxicity” value does the source give for C[C@@H]1C(=O)O[C@H]2C[C@]34[C@H]5C[C@@H](C(C)(C)C)[C@]36[C@@H](OC(=O)[C@H]6O)O[C@]4(C(=O)O5)[C@]21O here?
The value was 3.36% [at 17.3 µM] (inactive).

Which “activity change, negative = cytotoxicity” value does the source give for CCOC(=O)c1sc(NC(=O)[C@H](C(C)C)n2c(=O)[nH]c3ccccc3c2=O)nc1C here?
Its value is -7.48% (inactive).

With Cc1cccc2c1NC(=O)C2(c1ccc(O)cc1)c1ccc(O)cc1 as the molecule, how does the “activity change, negative = cytotoxicity” value read?
The value was -21.4% (inactive).

For COC(=O)C[C@H]1[C@]2(C)C3=C(C)[C@H](c4ccoc4)C[C@H]3O[C@@H]2[C@H](OC(C)=O)C2[C@](C)(C(=O)OC)C=CC(=O)[C@@]21C (some centres not stated), which “activity change, negative = cytotoxicity” value is on record?
Its value is -13.2% [at 17.3 µM] (inactive).

With COc1cc(O)c([C@@H](CC(=O)N2CC(C)CC(C)C2)c2ccc3c(c2)OCO3)c(OC)c1 (some centres not stated) as the molecule, how does the “activity change, negative = cytotoxicity” value read?
The value was -16.6% (inactive).

With NCCCNc1ccc(Nc2nccc(Nc3cc(C4CC4)[nH]n3)n2)cc1 as the molecule, how does the Potency read?
The Potency was 1.3 µM (active).

With C/C=C/c1ccc2oc(-c3ccc(O)c(OC)c3)c(C)c2c1 as the molecule, how does the “activity change, negative = cytotoxicity” value read?
Its value is -9.73% (inactive).

With Cn1nnc(-c2ccc(-c3ccc(N4C[C@H](CO)OC4=O)cc3F)cn2)n1 as the molecule, how does the “activity change, negative = cytotoxicity” value read?
Its value is -10.6% (inactive).

With CCc1cccc(CC)c1NC(=O)c1nn(C)c2c1CCc1cnc(Nc3ccc(C(=O)NC4CCN(C)CC4)cc3OC(F)(F)F)nc1-2 as the molecule, how does the Potency read?
The Potency was 3.55 µM (active).

Which “activity change, negative = cytotoxicity” value does the source give for C=C(C)C1CCC(C)C12CC(O)C1(C)OC1C2OC(=O)C(N)CCC(=O)O (configuration not stated) here?
The value was 8.63% (inactive).

For C[C@@]12C[C@]3(O)O[C@H](O1)[C@]1(COC(=O)c4ccccc4)[C@H]3C[C@@]12O[C@@H]1O[C@H](CO)[C@@H](O)[C@H](O)[C@H]1O, which “outcome” value is on record?
The value was “inactive [at 17.3 µM]”.

Which “outcome” value does the source give for COC(=O)C1=CO[C@@H](O[C@@H]2O[C@H](CO)[C@@H](O)[C@H](O)[C@H]2O)[C@H]2[C@@H]1CC(OC)O[C@@H]2C (some centres not stated) here?
The value was “inactive [at 17.3 µM]”.

Reference: PubChem BioAssay (NCATS)
